Assay results published in PubChem BioAssay (NCI).
The panel holds about 79,000 compounds, 15% with a hit somewhere; the sample as a whole holds those more often. Unmarked numbers belong to inactive results. Active and inactive are the calls of the source. Cut-off read from the data, not from the text of the source: active = growth inhibition above about 70%; inactive = the rest.

Columns and labels:
[1] = NCI Yeast Anticancer Drug Screen. Data for the rad50 strain (AID 155);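 note: 0% = growth of vehicle-only cultures of the same strain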; conditions: S. cerevisiae rad50 strain growth inhibition, hits give high values
Summary of the method: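 Genetically altered yeast (DNA repair pathway); compound treatment; growth inhibition vs vehicle ctrl.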

[2] = NCI Yeast Anticancer Drug Screen. Data for the mec2-1 strain (AID 157); conditions: S. cerevisiae mec2-1 strain, hits give high values
Summary of the method: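 Using mec2-1 yeast: add compound, measure growth, express inhibition versus vehicle-treated cultures.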

[3] = NCI Yeast Anticancer Drug Screen. Data for the sgs1 mgt1 strain (AID 161);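 note: 0% = growth of cultures given vehicle only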; conditions: S. cerevisiae sgs1 mgt1 strain, hits give high values
Summary of the method: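 This yeast growth screen uses a strain with defined DNA-repair lesions; compound-treated growth is compared with vehicle-treated growth.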

[4] = NCI Yeast Anticancer Drug Screen. Data for the cln2 rad14 strain (AID 165);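 note: 0% = growth equal to vehicle treated cultures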; conditions: S. cerevisiae cln2 rad14 strain, hits give high values
Summary of the method: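 Yeast strain cln2 rad14, bearing defects in cell cycle control and DNA repair, serves as the test system; values reflect growth inhibition compared with vehicle.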

[5] = NCI Yeast Anticancer Drug Screen. Data for the bub3 strain (AID 167); conditions: S. cerevisiae bub3 mutant strain, hits give high values
Summary of the method: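 Yeast carrying a defined mutation is treated with each compound, and growth is compared with that of vehicle-exposed cells to give inhibition.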

[6] = NCI Yeast Anticancer Drug Screen. Data for the mlh1 rad18 strain (AID 175); conditions: S. cerevisiae mlh1 rad18 strain growth inhibition, hits give high values
Summary of the method: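 Steps: expose repair-defective yeast to compound; measure growth; express inhibition against vehicle-treated controls.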

[7] = at 5.0 µM (retest, dose inferred, filed as 0.5)
[8] = at 50.0 µM (retest, dose inferred, filed as 5.0)

SMILES	growth inhibition [1, 7]	growth inhibition [1, 8]	growth inhibition ([1]; at 50.0 µM)	growth inhibition [2, 7]	growth inhibition [2, 8]	growth inhibition ([2]; at 50.0 µM)	growth inhibition [3, 7]	growth inhibition [3, 8]	growth inhibition ([3]; at 50.0 µM)	growth inhibition [4, 7]	growth inhibition [4, 8]	growth inhibition ([4]; at 50.0 µM)	growth inhibition [5, 7]	growth inhibition [5, 8]	growth inhibition ([5]; at 50.0 µM)	growth inhibition [6, 7]	growth inhibition [6, 8]	growth inhibition ([6]; at 50.0 µM)
Cc1ccc(C(=O)C(F)(F)F)cc1	-162%	-138%	4.5%	-46%	-51%	-15.9%	-63%	-68%	-10.5%	-60%	-78%	32.1%	-74%	-89%	-24.1%	-145%	-117%	3.3%
NC(=S)SCCC(=O)O	-2%	4%	-31.1%	-6%	-21%	-41.5%	-10%	-14%	-3.95%	-3%	-4%	40.1%	-11%	-19%	-21.9%	-16%	-4%	2.85%
O=C(O)c1nc2cc(C(F)(F)F)ccc2nc1Nc1ccc(Cl)c(Cl)c1	23%	77% (active)	86% (active)	19%	90% (active)	80.3% (active)	-16%	52%	48.8%	-7%	85% (active)	76.5% (active)	16%	64%	55.1%	19%	87% (active)	79.1% (active)
CC(=O)Nc1ccc(S(=O)(=O)N/N=C/c2cc(I)cc([N+](=O)[O-])c2O)cc1	9%	71% (active)	89% (active)	10%	81% (active)	81.5% (active)	14%	69%	89.7% (active)	1%	35%	83.1% (active)	1%	47%	70.5% (active)	12%	72% (active)	94.3% (active)
O=[N+]([O-])c1ccc(S(=O)/N=C/c2ccccc2)c([N+](=O)[O-])c1 (configuration not stated)	-2%	96% (active)	48.2%	-4%	98% (active)	45.5%	2%	94% (active)	67.6%	1%	82% (active)	9%	-4%	97% (active)	25.9%	-4%	97% (active)	74.3% (active)
O=C(c1ccccc1)C1N=NCC1c1ccc([N+](=O)[O-])cc1 (configuration not stated)	2%	-21%	-3.65%	11%	9%	10.1%	1%	47%	18.2%	5%	-4%	-4.4%	-5%	5%	84.2% (active)	0%	-4%	40.6%
O=C1C2C3C=CC(C3)C2C(=NS(=O)(=O)c2ccccc2)C2C3C=CC(C3)C12 (configuration not stated)	-33%	9%	84.7% (active)	-2%	0%	89.8% (active)	3%	14%	91.4% (active)	-1%	-3%	22.1%	-2%	4%	53%	28%	12%	72.5% (active)
COc1cc(C2c3cc4c(cc3C(OC3CCCCO3)C3COC(=O)C23)OCO4)cc(OC)c1OC (configuration not stated)	-2%	19%	31.9%	-1%	7%	18.6%	-10%	11%	23.4%	-3%	-2%	2.35%	4%	30%	54.4%	-6%	14%	33.9%
CC(C)(C)c1ccc(-n2c3nc(=O)n(-c4ccccc4C(F)(F)F)c(=O)c-3cc3ccccc32)cc1	13%	96% (active)	59.1%	3%	99% (active)	50%	10%	98% (active)	61.1%	13%	97% (active)	60.5%	8%	98% (active)	47.1%	15%	98% (active)	65.6%
Cc1nc2c([N+](=O)[O-])c(N3CCCCC3)c([N+](=O)[O-])cc2[nH]1	10%	97% (active)	98.8% (active)	13%	98% (active)	99% (active)	13%	98% (active)	99.1% (active)	17%	94% (active)	97.7% (active)	0%	83% (active)	98.7% (active)	8%	98% (active)	99.1% (active)
Cc1cc(Cl)ccc1Nc1sc(C(=O)c2cc3cc(Cl)ccc3o2)c(N)c1C#N	16%	53%	23.7%	-3%	48%	45.5%	8%	65%	45%	6%	84% (active)	83% (active)	13%	55%	50.1%	-7%	66%	36.5%
Nc1ccc2c(SCC(=O)Nc3ccccc3-c3ccccc3NC(=O)CSc3c4ccccc4nc4cc(N)ccc34)c3ccccc3nc2c1	25%	97% (active)	90% (active)	24%	98% (active)	92.5% (active)	33%	97% (active)	91.2% (active)	17%	97% (active)	78.8% (active)	27%	97% (active)	90.5% (active)	11%	96% (active)	87.5% (active)
O=C1c2ccccc2C(=O)N1CCn1ccc(NC(c2ccccc2)(c2ccccc2)c2ccccc2)nc1=O	48%	48%	66.3%	28%	28%	74.9% (active)	50%	50%	67.2%	5%	5%	80.6% (active)	27%	27%	79.2% (active)	44%	44%	65.3%
Cc1cc(Cl)c(C(C)C)cc1O	17%	62%	53.2%	-4%	61%	48.2%	3%	55%	48.6%	2%	51%	45%	7%	55%	24.4%	8%	58%	63.4%
O=C(NNc1ncccn1)c1ccc(C(=O)NNc2ncccn2)cc1	-2%	99% (active)	2.75%	0%	100% (active)	2.1%	-3%	100% (active)	41.5%	7%	99% (active)	-25.6%	3%	99% (active)	-2.6%	2%	99% (active)	21.4%
O=C(NCCCl)N1CCC(CN=c2cc3n(-c4ccc(Cl)cc4)c4ccccc4nc-3cc2Nc2ccc(Cl)cc2)CC1	-33%	99% (active)	98.6% (active)	-5%	99% (active)	98.5% (active)	-22%	99% (active)	98.7% (active)	-56%	99% (active)	98.3% (active)	-11%	99% (active)	98.4% (active)	-34%	98% (active)	99% (active)
CCOCCC(=O)N1c2ccccc2CC1c1c[nH]c2ccccc12 (configuration not stated)	-6%	36%	74.3% (active)	-9%	32%	4.65%	-8%	59%	51.6%	-57%	36%	8.45%	-8%	48%	0.45%	-4%	34%	67.1%
CCC(C)(C)c1ccc(OC(=O)C(C)OC(C)=O)cc1 (configuration not stated)	12%	33%	82% (active)	-5%	48%	84.9% (active)	0%	68%	88% (active)	1%	21%	49.9%	-5%	53%	87.2% (active)	-10%	46%	86.7% (active)
COc1ccc(N=Nc2ccc3oc(=O)c(C(=O)Nc4ccc(OC)cc4)cc3c2)cc1	24%	97% (active)	94.8% (active)	14%	97% (active)	95.3% (active)	14%	98% (active)	95.5% (active)	26%	94% (active)	94.3% (active)	-25%	92% (active)	95.3% (active)	36%	97% (active)	95.1% (active)
